Assay results published in PubChem BioAssay AID778 (Sanford-Burnham Center for Chemical Genomics, 2007).
Among all 96,000 compounds or so, about 20,000 (21%) were called active.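 Rule for the calls: active = CYP2C19 inhibition above a set limit at 5 µM in the primary screen (cut at about 50% in these data); inactive = the rest.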 A selection follows.

What follows are molecules tested against Cytochrome P450 2C19 (Homo sapiens) (UniProt P33261) (assay: blockers of cytochrome P450 2C19 activity – biochemical, luminescence, ADME assay, primary screen (AID 778;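 note: plate controls were negative control wells for no effect and 2.5 mM tranylcypromine positive control for full effect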)). Details: CYP2C19 Supersomes, luciferin-H EGE luminescence, 30 min; at 5 µM; stronger effect = higher value.
Sequence of Cytochrome P450 2C19 (Homo sapiens) (P33261 whole entry, looked up): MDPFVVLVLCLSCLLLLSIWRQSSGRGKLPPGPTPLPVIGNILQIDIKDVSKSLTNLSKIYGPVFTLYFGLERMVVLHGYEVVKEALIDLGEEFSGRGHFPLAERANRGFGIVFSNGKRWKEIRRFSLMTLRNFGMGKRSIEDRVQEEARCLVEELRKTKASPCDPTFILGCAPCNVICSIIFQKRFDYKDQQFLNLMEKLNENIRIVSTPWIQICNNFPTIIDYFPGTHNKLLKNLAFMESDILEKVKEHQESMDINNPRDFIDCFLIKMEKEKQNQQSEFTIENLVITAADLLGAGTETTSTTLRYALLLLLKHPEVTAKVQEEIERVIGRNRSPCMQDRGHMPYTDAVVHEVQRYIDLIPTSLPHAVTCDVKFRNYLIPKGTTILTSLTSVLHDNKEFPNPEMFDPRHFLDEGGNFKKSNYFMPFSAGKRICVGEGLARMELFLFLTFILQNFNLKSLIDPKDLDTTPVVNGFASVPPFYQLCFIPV
In the case of CN1CCN(c2ccc([N+](=O)[O-])c(Sc3nc4ccccc4[nH]3)c2)CC1, the inhibition is reported as 33.8% (inactive).
With Cn1c(=NC(=O)c2ccco2)sc2cccc(F)c21 the inhibition was 21.9% (inactive).
With Cc1nc(Cl)c2oc3ccccc3c2n1 the inhibition was 49.8% (inactive).
Cn1cccc1C(=O)Nc1nccs1 was tested, and the inhibition was 8.5% (inactive).
In the case of CC1CCCC(NC(=O)CN2CCN(Cc3ccc(Cl)cc3)C2=O)C1C (configuration not stated), the inhibition is reported as 18.3% (inactive).
With CCOC(=O)CN1C(=O)C(O)(CC(=O)c2ccccn2)c2ccccc21 (configuration not stated) the inhibition was 6.5% (inactive).
For O=S(=O)(Nc1ccccc1N1CCOCC1)c1ccc(Cl)s1, the inhibition was 50.4% (active).
For Cc1cc(C)nc(NC(=O)C(C)N2C(=O)c3ccccc3C2=O)n1 (configuration not stated), the inhibition was -21.4% (inactive).
For COC(=O)c1cn(CC(=O)NCc2cccs2)c2ccccc12, the inhibition was 71.1% (active).
For Cc1[nH][nH]c(=O)c1N=Nc1ccccc1, the inhibition was 13.3% (inactive).
In the case of Cc1cc(=O)oc(C)c1C(=O)Nc1cnc2ccccc2c1, the inhibition is reported as 0.8% (inactive).
With COc1c(C(=O)N2CCCC2)ccc2ccccc12 the inhibition was 53% (active).
For O=C(Cc1ccc(-n2c(=O)[nH]c3ccccc3c2=O)cc1)N1CCN(c2cccc(Cl)c2)CC1, the inhibition was 40.3% (inactive).
With CCCC(C(=O)NCc1ccco1)N(C(=O)CNS(=O)(=O)c1ccccc1)C1CCCC1 (configuration not stated) the inhibition was 78.3% (active).
For Cc1cccc(N2C(=O)SC(N(CC(=O)O)c3cccc(C)c3)C2=O)c1 (configuration not stated), the inhibition was 1.5% (inactive).
Cc1ccc(-c2n[nH]c(=S)n2/N=C/c2cc3c(cc2[N+](=O)[O-])OCO3)cc1 was tested, and the inhibition was 0.8% (inactive).
For Cc1ccc(C(=O)NCCNS(=O)(=O)c2ccccc2)cc1, the inhibition was 81.4% (active).
In the case of Cc1ccc(-c2nc(CS(=O)CC(=O)NC3CCCC3)c(C)o2)cc1 (configuration not stated), the inhibition is reported as 32.1% (inactive).
For Cc1cccc(OCc2nnc(SCn3nnc4ccccc4c3=O)o2)c1, the inhibition was 31.6% (inactive).
In the case of O=S(=O)(c1cccc(S(=O)(=O)N2CCC(n3nnc4ccccc43)CC2)c1)N1CCCCC1, the inhibition is reported as 94.7% (active).
With COc1cccc(CN2C(=O)CCC2(C)C(=O)NC2CCCCCC2)c1 (configuration not stated) the inhibition was 8.6% (inactive).
For Cc1ccc(OCC(=O)Nc2ccc(-c3nnc(-c4ccco4)o3)cc2)cc1, the inhibition was 44.4% (inactive).
With COc1ccc(OC)c(Nc2nc(-c3ccc(O)c(O)c3)cs2)c1 the inhibition was 27.6% (inactive).
In the case of CC(Oc1ccc(Cl)cc1)C(=O)Nc1ncccn1 (configuration not stated), the inhibition is reported as 30% (inactive).
COc1cccc(/C=N/NC(=O)c2cccc([N+](=O)[O-])c2)c1OS(=O)(=O)c1ccc(C)cc1 was tested, and the inhibition was 1.4% (inactive).
With COc1ccc(C)cc1NC(=O)CCC(=O)Nc1nnc(C(F)(F)F)s1 the inhibition was -1.8% (inactive).
O=C(Cn1nnc(-c2ccc(CN3CCOCC3)cc2)n1)NC1CCCCC1 was tested, and the inhibition was 9% (inactive).
For CC(C)(C)NS(=O)(=O)CC12CCC(CC1=O)C2(C)C (configuration not stated), the inhibition was 17.8% (inactive).
CC(=NCc1ccc2c(c1)OCO2)C1=C(O)c2ccccc2C1=O was tested, and the inhibition was 4.5% (inactive).
In the case of COc1cc(/C=C(/NC(=O)c2ccccc2)C(=O)Nc2cccc(O)c2)c([N+](=O)[O-])cc1OC, the inhibition is reported as 6.1% (inactive).
In the case of C=C(Br)Cn1c(CCCC)nc2ccccc21, the inhibition is reported as 63.8% (active).
In the case of COc1ccc(-n2nnnc2SCC(=O)c2ccc(OC)c(OC)c2)cc1, the inhibition is reported as 66.5% (active).
With COc1ccc(/C(N)=N/OC(=O)Oc2ccccc2)cc1 the inhibition was 58.6% (active).
COCc1[nH]nc2c1C(C1C=CCCC1)C(C#N)=C(N)O2 (configuration not stated) was tested, and the inhibition was 17.2% (inactive).
For O=C(NCCCN1CCOCC1)c1cc2c(s1)CCC2, the inhibition was 52.8% (active).
In the case of COc1cccc(N(CC(=O)NC2CCCC2)C(=O)Cn2nnc(-c3ccc(C)cc3)n2)c1, the inhibition is reported as 28.4% (inactive).
For COc1cccc(-c2nnc(N(C)C(=O)c3ccno3)s2)c1, the inhibition was 11.1% (inactive).
In the case of CCCCn1c(=S)[nH]c2cc(S(=O)(=O)N3CCCCC3)ccc21, the inhibition is reported as 25.4% (inactive).
With Cc1ccc(C(=O)N2CCN(C3CCCCC3)CC2)s1 the inhibition was 52.8% (active).
In the case of Cc1cc(C)c2c(-n3cccc3)c(NC(=O)OCc3ccccc3)sc2n1, the inhibition is reported as 4.8% (inactive).
Fc1ccc(Cn2nnnc2C(c2cccs2)N2CCCCCC2)cc1 (configuration not stated) was tested, and the inhibition was 96% (active).
CCOC(=O)CSc1nnc(CNC(=O)Cc2ccccc2)n1-c1ccccc1OC was tested, and the inhibition was 8.2% (inactive).
For COc1cc(C(=O)Nc2nccs2)cc(OC)c1OC, the inhibition was 17.9% (inactive).
Cc1nnsc1S(=O)(=O)Cc1ccccc1Cl was tested, and the inhibition was 56.2% (active).
With COCc1cc(C)nc(Nc2cc(C)ccc2C)c1C#N the inhibition was 19.8% (inactive).
In the case of COc1ccc(CCNC(=O)c2cc3sccc3n2C)cc1OC, the inhibition is reported as 50.9% (active).
For O=C(NC(c1ccccc1)c1ccccc1)N1CCN(CCO)CC1, the inhibition was 3.6% (inactive).
For O=C(NCc1ccco1)C1CCCN(S(=O)(=O)c2ccccc2)C1 (configuration not stated), the inhibition was 40.8% (inactive).
Cn1c(=O)[nH]c(=O)c2c1nc(N1CCN(CCO)CC1)n2CCSc1nc2ccccc2s1 was tested, and the inhibition was -15.3% (inactive).
For CCOC(=O)C1=C(CN2CCc3ccccc32)NC(=O)NC1c1cccc([N+](=O)[O-])c1 (configuration not stated), the inhibition was 63.5% (active).
Cc1occc1C(=O)Nc1nnc(-c2ccncc2)s1 was tested, and the inhibition was 98.1% (active).
For COc1ccc(-c2c3c(=O)n(C)c(=O)n(C)c3cn2-c2cccc(OC)c2)cc1, the inhibition was -4% (inactive).
With COc1ccccc1N(C)S(=O)(=O)c1ccc(C(=O)N2CCC(C(N)=O)CC2)cc1 the inhibition was 8.7% (inactive).
With CNC(=O)n1ccc(C(=O)N2CCCCC2)n1 the inhibition was -16.6% (inactive).
For CON(C)S(=O)(=O)c1ccc2c(c1)NC(=O)C1CCCN21 (configuration not stated), the inhibition was 4.3% (inactive).
CCCn1nnc2sc3c(c2c1=O)CCC(C)C3 (configuration not stated) was tested, and the inhibition was 28.3% (inactive).
For C=CCOC(=O)C1=C(C)NC(SCC(=O)OCC)=C(C#N)C1c1ccc(C)cc1 (configuration not stated), the inhibition was 33.7% (inactive).
Cc1ccc(S(=O)(=O)N(CC(=O)NCCSC2CCCCC2)c2ccccc2F)cc1 was tested, and the inhibition was -4.4% (inactive).
In the case of O=C1COc2ccc(NC(=O)N3CCN(c4ccc(F)cc4)CC3)cc2N1, the inhibition is reported as 8% (inactive).
CCOC(=O)c1sc(N(Cc2ccccc2)C(=O)CN2C(=O)CN(C)C2=O)nc1C was tested, and the inhibition was 14.5% (inactive).
O=C1/C(=C\Nc2ccccc2)CCN1c1ncccn1 was tested, and the inhibition was 7.1% (inactive).
In the case of O=C(CSCc1cccs1)N1CCCC1, the inhibition is reported as 16.5% (inactive).
With CC(C)CNC(=S)NNC(=O)c1ccccc1OC(F)F the inhibition was 16.6% (inactive).
For Cc1ccc(OCC(=O)N/N=C/c2ccncc2)cc1, the inhibition was 96.3% (active).
For Cc1[nH]c2ccccc2c1C(=O)CSCC(=O)O, the inhibition was 0.7% (inactive).
Cc1ccc2nc(Nc3ccccc3O)nc(-c3ccccc3)c2c1 was tested, and the inhibition was 10.3% (inactive).
In the case of COc1ccc(NC(=O)Cn2c(-c3ccc(OC)cc3)cn(-c3ccc(C)cc3)c2=O)cc1, the inhibition is reported as -4.3% (inactive).
Oc1ccc(/C=N/NC2=NCCCCC2)c(O)c1 was tested, and the inhibition was 13.9% (inactive).
In the case of CN(c1ccc(C(=O)NCCC2=CCCCC2)cc1)S(C)(=O)=O, the inhibition is reported as -1.7% (inactive).
Cc1noc(C)c1CSc1nc2cc(S(=O)(=O)N3CCOCC3)ccc2o1 was tested, and the inhibition was 63.9% (active).
CCCCCCNCCn1cnc2c(N)ncnc21 was tested, and the inhibition was -9.3% (inactive).
COc1cc2cc(CN(CCN3CCCC3)C(=O)Nc3ccccc3Cl)c(=O)[nH]c2cc1OC was tested, and the inhibition was 7.9% (inactive).
With C=C(C)Cn1c(C)cc(C)c(S(=O)(=O)c2ccccc2C)c1=O the inhibition was 19.6% (inactive).
Cc1cc2c(cc1C)N(C(=O)CN1C(=O)c3ccccc3C1=O)C(C)(C)c1ssc(=S)c1-2 was tested, and the inhibition was 3.4% (inactive).
For Cc1cccc(C(=O)Nc2ccc(CC(=O)O)cc2)c1, the inhibition was -0.6% (inactive).
For O=C(O)CSCc1nc2ccccc2s1, the inhibition was -10.2% (inactive).
With CCc1c(C)c2c(C)[nH]nc2oc1=O the inhibition was 34% (inactive).
CCOC(=O)c1cnc(-n2nc(C)cc2C)nc1-n1nc(C)cc1C was tested, and the inhibition was 5.2% (inactive).
In the case of CC(=O)Cc1nsc(NC(=O)c2ccc(COc3ccc(C)cc3)o2)n1, the inhibition is reported as 22.2% (inactive).
With CC(C)c1nnc(NC(=O)C2CCCN2S(=O)(=O)c2ccc(Cl)cc2)s1 (configuration not stated) the inhibition was 17.2% (inactive).
For COc1ccc(C2N=C(N)N=C(N)N2c2ccccc2)cc1OC (configuration not stated), the inhibition was 57.2% (active).
In the case of Cc1cccc(C)c1-n1c(C)cc(/C=C2\C(=O)NN(c3ccccc3)C2=O)c1C, the inhibition is reported as 36.4% (inactive).
With CCOCCn1c(C(C)C)nc2ccccc21 the inhibition was 15.5% (inactive).
In the case of O=C(NCc1ccc2c(c1)OCO2)c1cc2c(s1)CS(=O)(=O)C2, the inhibition is reported as 28.8% (inactive).
With COc1ccc(NC(=O)Cn2nnc(C(=O)NCCc3ccc(OC)c(OC)c3)c2N)cc1 the inhibition was 4.1% (inactive).
In the case of CCN1CCN(Cc2nc3c(c(=O)n(C)c(=O)n3C)n2CC(=O)c2ccccc2)CC1, the inhibition is reported as 4.3% (inactive).
With CC(C)(C)C(=O)c1cnc(Nc2ccccc2)s1 the inhibition was 36.7% (inactive).
For N#CCCN(CCC#N)c1nnc(-c2ccccc2)s1, the inhibition was 29% (inactive).
For CC(=O)c1cc(C#N)c(SCC(=O)C(C)(C)C)nc1C, the inhibition was 34.4% (inactive).
In the case of CCOC(=O)c1ccc(N2C(=O)CC(N3CCC(C(=O)OCC)CC3)C2=O)cc1 (configuration not stated), the inhibition is reported as 47.5% (inactive).
With CCN1CCN(C(=O)/C=C\C(=O)O)CC1 the inhibition was -10.4% (inactive).
With CCN(CC)Cc1csc2ccc(Br)cc12 the inhibition was 5.2% (inactive).
For CCOC(=O)c1ccc(COC(=O)CCc2nc(-c3ccccc3)c(-c3ccccc3)o2)cc1, the inhibition was 34.1% (inactive).
For Cn1c2c(c(=O)n(C)c1=O)[C@@H]1c3c(ccc4ccccc34)OC[C@@H]1CO2, the inhibition was 33.8% (inactive).
For Fc1ccc(Br)cc1/C=N/n1cnnc1, the inhibition was 13.9% (inactive).
With Cc1nnc(NC(=O)Cn2c(=O)sc3ccccc32)s1 the inhibition was 47.6% (inactive).
O=C(Nc1ccccc1N1CCCCC1)c1cccc(F)c1 was tested, and the inhibition was 19% (inactive).
For Cc1nn(CC(=O)Nc2nc3ccccc3s2)c(C)c1[N+](=O)[O-], the inhibition was 52.2% (active).
For O=C(Cn1ccc([N+](=O)[O-])n1)NCc1cccs1, the inhibition was 0.6% (inactive).
For Cc1ccc(-c2noc(CSc3nnc(-c4ccccc4)n3C)n2)cc1, the inhibition was 88.2% (active).
With COc1ccc(N(CC(=O)NC(C)(C)C)C(=O)c2ccco2)cc1 the inhibition was -6.7% (inactive).
CCSc1nnc(NC(=O)c2ccc(C)cc2)s1 was tested, and the inhibition was 25.5% (inactive).
